Assay results as given in the OligoGym collection.

biological target: ASPRV1; experiment: pooled miR-30 sensor sort-seq; sequence = guide strand; settings: shRNA

Compared with TCTTTCAGGAACCTTAGCTTGG, TTCAGCACCATTGGCCACCTTT is lower in sensor-assay potency score (higher = more potent): -0.57 for the first, -0.724 for the second.

Compared with TGAGATAGTAGCCCTTACCCAT, TTGCCTAGGGACACCGCTGTAT is lower in sensor-assay potency score (higher = more potent): -0.959 for the first, -1.05 for the second.

Compared with TTGAGGTCATTGATGACTTCAA, TAGCTTGGTGATATGGTCCCAA is higher in sensor-assay potency score (higher = more potent): -0.277 for the first, 0.0777 for the second.

Compared with TTTCAGGAACCTTAGCTTGGTG, TTCAGGAACCTTAGCTTGGTGA is lower in sensor-assay potency score (higher = more potent): -0.909 for the first, -1.12 for the second.

Going from ATTGATGACTTCAAAGCTGTGC to TTGAGTCTTTGTCATCAACAGC, the sensor-assay potency score (higher = more potent) falls from 0.217 to -1.26.

biological target: ASTE1; experiment: as above; settings: shRNA

First: TAGAACAGCTGGTATTCTGTTT
Second: TTGAACTGAAGCAAAGACGGTG
The sensor-assay potency score (higher = more potent) of the first is lower: -0.362 for the first, 0.0207 for the second.

Compared with TTATCTGAAATGTCACATCCTC, TTATCTAGTGCTTCGGTAGGGT is higher in sensor-assay potency score (higher = more potent): 0.002 for the first, 0.589 for the second.

Going from TTCATTACTATGATCTTCCACA to TTTTTTTTTGAATTTGATCTAC, the sensor-assay potency score (higher = more potent) falls from -0.12 to -0.318.

Compared with TATTCTTCCATGGAACAGCAGA, TTGAATTTGATCTACCTTTTGG is higher in sensor-assay potency score (higher = more potent): -0.626 for the first, -0.435 for the second.

First: TTTTCAACCATTAACAACCCAA
Second: TAGATATTCATAAAGTTGCTTA
The sensor-assay potency score (higher = more potent) of the first is higher: -0.22 for the first, -0.483 for the second.

Going from TAGCTTTGCTTTGGTCTCGGTG to TTTTTGAATTTGATCTACCTTT, the sensor-assay potency score (higher = more potent) rises from -0.912 to -0.342.
